# An excerpt weighted towards active compounds, which were near 3.8% of everything screened.
# FGF22 binding = shifts melting point of recombinant human FGF22. Q9HCT0. actives 1.5% (n = 340,000). activity (Tm shift, normalised), % at 9.99 µM. recombinant FGF22 thermal shift, SYPRO orange fluorescence; percent of sucrose octasulfate shift, DMSO zero;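 active = mean Tm shift, scaled 0 neutral to 100 positive control, at about 1.3% or above, every replicate too, limit read from the data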
# rRNA inh HTS = inhibitors of bacterial rRNA selective over humanized ribosomes. E. coli WT GFP vs humanized-ribosome RFP mutants, fluorescence, 24 h; stronger effect = lower value; DMSO median 0, no signal -100. GFP signal change (wild-type ribosome), % (concentration not given with the values). actives 1.6% (n = 350,000). AID 720706;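 active = significant combined selectivity score with lowered wild-type GFP, culture density cut under 30%, mutant RFP and density less affected; inactive = any of these conditions unmet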
# KLK7 zymogen act = activators of human kallikrein-7 zymogen | P49862 | purified proKLK7, EDANS-DABCYL substrate fluorescence; 100% is mature enzyme control, 0% vehicle | activation, % at 7 µM | actives 0.9% (n = 370,000) | AID 652039;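 active = activation above the mean of all tested compounds plus 3 SD, computed per campaign excluding outliers beyond control limits, cut at about 13% in these data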
# ADAM10 inh = ADAM10 inhibition, QFRET primary screen; recombinant ADAM10, EDANS/DABCYL FRET peptide cleavage, 3 h; inhibition, % at 7 µM; actives 0.62% (n = 370,000);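 active = inhibition above a per-campaign cutoff equal to the mean of compounds falling between control-based bounds plus 3 SD, cut at about 20% in these data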
# ADAM17 inh = ADAM17 inhibition, QFRET primary screen; AID 720648; recombinant ADAM17, EDANS/DABCYL FRET peptide cleavage; actives 0.83% (n = 370,000); P78536; inhibition, % at 6.95 µM;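 active = inhibition above the mean of compounds lying between control limits plus 3 SD, set per campaign, cut at about 8.5% in these data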
# Target sequence (P78536 215-824 limits assumed): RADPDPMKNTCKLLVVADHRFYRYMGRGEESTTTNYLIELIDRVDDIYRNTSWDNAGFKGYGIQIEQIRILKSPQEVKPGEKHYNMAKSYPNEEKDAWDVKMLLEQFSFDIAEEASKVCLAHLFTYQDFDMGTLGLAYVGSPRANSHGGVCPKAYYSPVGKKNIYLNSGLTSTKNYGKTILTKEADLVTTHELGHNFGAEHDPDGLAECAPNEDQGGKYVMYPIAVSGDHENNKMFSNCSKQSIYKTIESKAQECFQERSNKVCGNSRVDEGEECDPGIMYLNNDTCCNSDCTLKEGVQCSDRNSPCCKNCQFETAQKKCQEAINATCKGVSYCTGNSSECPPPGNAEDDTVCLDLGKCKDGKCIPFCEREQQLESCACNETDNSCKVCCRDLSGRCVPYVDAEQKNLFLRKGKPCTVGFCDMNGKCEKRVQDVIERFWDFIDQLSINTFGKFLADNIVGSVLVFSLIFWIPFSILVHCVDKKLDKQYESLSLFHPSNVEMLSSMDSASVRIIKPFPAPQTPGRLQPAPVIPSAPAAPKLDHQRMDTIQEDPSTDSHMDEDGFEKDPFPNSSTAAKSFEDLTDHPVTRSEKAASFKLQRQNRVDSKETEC
# Hits are given with their value; 0 = inactive; - = no result given.
SMILES,FGF22 binding,rRNA inh HTS,KLK7 zymogen act,ADAM10 inh,ADAM17 inh
O=C(N[C@H]1CC[C@@H](CCNS(=O)(=O)Cc2ccccc2)O[C@@H]1CO)c1ccccc1F,0,0,-,-,-
CC(=O)Nc1ccc(-c2cn3cc(C)ccc3n2)cc1,-,-,0,0,0
C=CCOc1ccccc1CN1CCC(CO)(CCOc2ccccc2)CC1,43,0,0,0,0
CCc1nc2ccc(C(=O)N3CCN(CC)CC3)cc2nc1CC,43,0,0,0,0
c1ccc(CN2CCN(C(c3ccccc3)c3ccccc3)CC2)cc1,0,-23.9,0,0,0
CCN(CC)S(=O)(=O)c1ccc(N2CCCC2)c(NC(=O)Cc2ccccc2)c1,0,0,0,0,0
Cc1ccc(C(=O)Nc2cccc(-c3cn4ccccc4n3)c2)cc1,0,-29.1,0,0,0
COc1ccc(C(Nc2ccccn2)c2c(NC(=O)c3ccco3)sc(C)c2C)cc1OC (stereo unspecified),43.9,-,0,0,0
C/C(=N\NC(=O)CSc1nc2ccccc2s1)c1cccnc1,0,-21,0,0,0
CO[C@H]1CN(C)C(=O)c2cc(NC(=O)NC(C)C)ccc2OC[C@H](C)N(Cc2ccc(-c3ccccn3)cc2)C[C@H]1C,0,0,-,-,-
O=C1CC(N2CCN(Cc3ccccc3)CC2)C(=O)N1 (stereo unspecified),0,0,0,0,0
N#Cc1ccc(C(=O)OCC(=O)Nc2cccc(S(=O)(=O)N3CCCCC3)c2)cc1,0,0,0,0,0
Cc1n[nH]c(C)c1S(=O)(=O)N1CCC(C(=O)N2CCn3c2nc2ccccc23)CC1,0,-23,0,0,0
O=C1C2C3C=CC(CC3)C2S(=O)(=O)C2C3C=CC(CC3)C12 (stereo unspecified),44.0,0,0,0,0
CNC[C@@H]1OCCCC[C@@H](C)Oc2ccc(NC(=O)Nc3cccc4ccccc34)cc2C(=O)N([C@H](C)CO)C[C@@H]1C,-,0,-,-,-
O=c1cc(-c2ccc(O)cc2)oc2cc(O)cc(O)c12,0,-,0,0,0
CCc1ccc(C(=O)CSc2nc(C)cc(=O)[nH]2)cc1,0,-27,0,0,0
Cc1cc2nc(C3CCN(C(=S)NCC(C)C)CC3)[nH]c2cc1C,1.9,0,0,0,0
C=C(Cl)COc1ccc2c(CC)cc(=O)oc2c1,0,-24.1,0,0,0
COCCn1nnnc1C(c1ccccc1OC)N1CCN(C(=O)c2ccco2)CC1 (stereo unspecified),2.1,0,0,0,0
CC(=O)N(C)C[C@H]1Oc2cc(-c3cccc(C#N)c3)ccc2S(=O)(=O)N([C@@H](C)CO)C[C@H]1C,0,0,-,-,-
C[C@@H]1CN([C@@H](C)CO)S(=O)(=O)c2ccc(-c3ccc(F)cc3)cc2O[C@@H]1CN(C)C(=O)c1ccccc1F,0,0,-,-,-
O=C(c1cc(COc2ccc3ncccc3c2)on1)N1CCCCCC1,0,-,0,0,0
COc1ccc(NC(=S)NC(NC(=O)c2cccc(C)c2)C(Cl)(Cl)Cl)c([N+](=O)[O-])c1 (stereo unspecified),-,-,0,21.0,0
CCOC(=O)CSc1ccc(C(=O)NCCN2CCOCC2)cc1[N+](=O)[O-],0,0,0,0,0
SMILES,FGF22 binding,rRNA inh HTS,KLK7 zymogen act,ADAM10 inh,ADAM17 inh
COc1cc(OC)cc(C(=O)Nc2ccc(S(=O)(=O)Nc3cc(C)nc(C)n3)cc2)c1,-,-,0,0,0
C/C(=N\Nc1ccc([N+](=O)[O-])cc1)c1cc2ccccc2o1,44,-,0,0,0
Cc1cccc(N2CCN(C(=O)c3ccccn3)CC2C)c1 (stereo unspecified),43,-,0,0,0
Cc1ccc(NC(=O)CCNC(=O)c2ccc([N+](=O)[O-])cc2)cc1S(=O)(=O)N(C)C,0,0,0,0,0
COc1ccc(Cn2c(-c3ccc(C)cc3)c[n+]3ccccc23)cc1,0,-34,0,0,0
COc1ccccc1NC(=O)Nc1ccc2c(c1)C(=O)N(C)C[C@@H](OC)[C@H](C)CN(C)[C@H](C)CO2,0,0,-,-,-
COc1ccc(C(=O)O)cc1S(=O)(=O)Nc1cc(C(F)(F)F)ccc1N1CCCCC1,0,-25.0,0,0,0
C[C@@H]1CN([C@@H](C)CO)C(=O)c2cc(NC(=O)Nc3cccc4ccccc34)ccc2O[C@@H](C)CCCCO[C@H]1CN(C)C(=O)Nc1cccc2ccccc12,0,0,-,-,-
Cc1ccccc1-c1ccc([C@H]2[C@H](CO)N3C(=O)CN(C(=O)Cc4ccccn4)C[C@@H]23)cc1,0,0,-,-,-
Oc1ccc(-c2csc(Nc3ncccn3)n2)cc1O,0,-30,0,0,0
CCCn1c(SCC(=O)Nc2cccc(C)n2)nc2c1c(=O)n(C)c(=O)n2C,43,0,0,0,0
COc1ccc(CCNC(=O)CSc2nc(C)cs2)cc1,0,-,0,0,0
COc1ccccc1NC(=O)N[C@@H]1CC[C@H](CCNC(=O)Cc2ccccn2)O[C@@H]1CO,0,0,-,-,-
COc1ccc(NC(=O)N(C)C[C@@H]2OCCCC[C@H](C)Oc3ccc(NS(=O)(=O)c4ccc(F)cc4)cc3C(=O)N([C@H](C)CO)C[C@H]2C)cc1,0,0,-,-,-
O=C(C1CC1)N1CCN(c2ccc([N+](=O)[O-])cc2-n2cccc2)CC1,0,-30,0,0,0
C[C@@H]1CN([C@H](C)CO)C(=O)c2c(c3ccccc3n2C)-c2ccccc2CO[C@H]1CN(C)C(=O)C1CC1,0,0,-,-,-
CO[C@@H]1CN(C)C(=O)c2cc(NC(C)=O)ccc2OC[C@@H](C)N(C(=O)c2cnccn2)C[C@@H]1C,0,0,-,-,-
CCOC(=O)Sc1nc2ncncc2[nH]1,43.3,0,0,0,0
COc1cc2c(cc1Cl)C(=O)C(F)(c1ccccc1)C(=O)N2 (stereo unspecified),0,-28.8,0,0,0
COc1ccc(C2SCC(=O)N2CC23CC4CC(CC(C4)C2)C3)cc1 (stereo unspecified),0,-24.9,0,0,0
O=c1cc(O)c(-c2ccc(Cl)c(Cl)c2)c(Cl)[nH]1,0,-26.9,0,0,0
O=C(Cc1ccccc1)N[C@H]1C=C[C@@H](CC(=O)N2CCCCC2)O[C@@H]1CO,0,0,-,-,-
O=C(O)c1ccc(NS(=O)(=O)c2cccc(C(=O)Nc3ccc(Br)cc3)c2)cc1,-,-27.2,0,0,0
C[C@@H]1CN([C@H](C)CO)C(=O)c2cc(-c3cccnc3)cnc2O[C@H]1CN(C)C(=O)c1ccccc1F,0,0,-,-,-
CCOc1ccc(NC(=O)CN(C)C(=O)C2CC(=O)N(CCc3ccc(OC)c(OC)c3)C2)cc1OCC (stereo unspecified),6.3,0,0,0,0
O=C(C[n+]1cc(-c2ccccc2)n2c1CCC2)Nc1nc(-c2ccccc2)cs1,-,-,0,0,0
COC(=O)/C(C#N)=C/c1c[nH]c2ccccc12,0,-22,0,0,0
Cc1cc(C)c2nc(N(CCCN(C)C)C(=O)C3=COCCO3)sc2c1,0,0,0,0,0
Cc1ccc(S(=O)(=O)NCC[C@H]2CC[C@H](NC(=O)c3cccc(F)c3)[C@H](CO)O2)cc1,0,0,-,-,-

# High-throughput results as filed in PubChem BioAssay.
